Experimental data: PubChem BioAssay (NCI)
This is part of a sample that, as a whole, favours compounds with a hit. Of some 83,000 tested, about 20% had one in any assay.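 Note: values are percent growth. 100 is the growth of untreated cells, values between 100 and 0 indicate rising inhibition; between -100 and 0 indicates cell death.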 Values without a mark were called inactive. Calls of active or inactive are those of the source. The calls were made as follows: active = growth percent below 10; inactive = the rest.

System: RPMI-8226 leukemia
Experiment: NCI-60 one-dose screen, 48 h (100 = growth as untreated, 0 = no growth, -100 = all killed)
Conditions: 10 µM unless noted

Compound | growth
C#C[C@]1(O)CC[C@H]2[C@@H]3CC=C4c5nc(Nc6ncccn6)sc5CC[C@]4(C)[C@H]3CC[C@@]21C | -12.3% (active)
CC(C)(C)c1cc(C(=O)N2CCC(C(=O)NCCN)CC2)cc(C(C)(C)C)c1 | 94.4%
CCOC(=O)/C(C#N)=C(\C)CCc1ccccc1 | 61.1%
COc1ccc2c3ccnc(C(F)(F)F)c3n(CCCCN)c2c1 | 31.3%
O=C(O)c1cccc(CN2CCN(c3cc4c(cc3F)c(=O)c(C(=O)O)cn4C3CC3)CC2)c1O | 103%
CCN(CC)c1ccc2cc(C(Nc3ccc(Br)c(C(F)(F)F)c3)c3nnnn3C(C)(C)C)c(=O)oc2c1 (centres undefined) | 87.1%
O=C(NCCCNC(=O)OCc1ccc2c(Br)cc(Br)c(O)c2n1)OCc1ccc2c(Br)cc(Br)c(O)c2n1 | -27.3% (active)
C[N+](C)(C)c1ncnc2[n-]cnc12 | 126%
O=S(=O)(c1ccc(N/N=C\c2ccccc2Cl)cc1)c1ccc(N/N=C/c2ccccc2Cl)cc1 | -16.1% (active)
CCCOc1ccc(-c2nc(-c3ccc(N)cc3)cs2)cc1 | 96.6%
O=C(NCc1ccc(Cn2c(=O)sn(-c3ccccc3)c2=O)cc1)OCc1ccc2c(Br)cc(Br)c(O)c2n1 | -17.7% (active)
N#CCCc1c[nH]c2ccccc12 | 92.7%
C=CCCCCCCCCC(=O)OC(C)C | 99.7%
COc1cc2c(cc1OCCCCCOc1ccc(-n3c(C)nc4ccccc4c3=O)cc1)N=C[C@@H]1CCCN1C2=O | -35% (active)
